Compound activity: PubChem, National Center for Advancing Translational Sciences (NCATS)
Chronic BCR inh = blocks chronic active B-cell receptor signaling; ABC-DLBCL IkBa-CBG/CBR reporter, luminescence ratio, 4 h; Potency, µM (top dose mostly 46.1 µM), inactives show top-dose activity change, negative = inhibition, usual class: inhibitors; actives 0.05% (n = 340,000); active means well fitted inhibition curve with a large enough effect in the signal ratio, with a control signal flat, not every such curve was filed as active; inconclusive means small, poorly fitted or top-dose-only effect, or effect the other way, or a change in a side signal; the % refers to the signal ratio;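 further: potency means the concentration at half of the fitted maximal effect; plate controls were basal doxycycline-induced cells for no effect and cells given 10 µM MG132 for full effect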
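Doxycycline induced both beetle luciferases in TMD8 lymphoma cells; IKK-driven degradation limits the IkappaBalpha-fused green signal, while red luminescence normalises for cell number and nonspecific effects. Compounds tested up to 46 uM, 4 hrs.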
RXFP1 antagonist = blocks the human relaxin receptor RXFP1. HEK293-RXFP1, relaxin-stimulated cAMP HTRF, 30 min; active compounds read low. activity change, negative = inhibition, % at 57.5 µM. actives 0.59% (n = 350,000);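 active means activity change of -60% or lower, but not beyond a set lower limit; inconclusive means change between -60% and -40%, or beyond the set limit; inactive means change above -40%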
RXFP1 agonist = RXFP1 (human) receptor agonism; Q9HBX9; HEK293T-RXFP1 cAMP TR-FRET, 30 min; response scale: percent of porcine relaxin response, buffer zero; Potency, µM (doses to about 57.5 µM), without a hit: at the highest dose activation, hits mostly activators; actives 0.3% (n = 370,000); further: potency means the concentration at half of the fitted maximal effect; nearly all actives have a fitted effect of over 60% in size
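Agonist response is measured as cAMP accumulation in an RXFP1-transfected HEK293T line under PDE4 inhibition. Values are scaled between buffer-only and 29 nM porcine relaxin, and EC50s come from standard Hill equation fits.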
B2AR arrestin = agonists driving beta-arrestin recruitment to human beta2-adrenergic receptor. actives 0.02% (n = 330,000). beta-arrestin recruitment to beta2AR, cell-based reporter. Potency, µM (top dose mostly 46.1 µM), for inactives: at the top dose activation, usual class: activators. AID 492947;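 further: potency means the concentration at half of the fitted maximal effect; 0% = DMSO controls and full agonism = EC100 isoproterenol or metaproterenol; nearly all actives have a fitted effect of over 65% in size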
Target sequence (P07550 whole entry, looked up): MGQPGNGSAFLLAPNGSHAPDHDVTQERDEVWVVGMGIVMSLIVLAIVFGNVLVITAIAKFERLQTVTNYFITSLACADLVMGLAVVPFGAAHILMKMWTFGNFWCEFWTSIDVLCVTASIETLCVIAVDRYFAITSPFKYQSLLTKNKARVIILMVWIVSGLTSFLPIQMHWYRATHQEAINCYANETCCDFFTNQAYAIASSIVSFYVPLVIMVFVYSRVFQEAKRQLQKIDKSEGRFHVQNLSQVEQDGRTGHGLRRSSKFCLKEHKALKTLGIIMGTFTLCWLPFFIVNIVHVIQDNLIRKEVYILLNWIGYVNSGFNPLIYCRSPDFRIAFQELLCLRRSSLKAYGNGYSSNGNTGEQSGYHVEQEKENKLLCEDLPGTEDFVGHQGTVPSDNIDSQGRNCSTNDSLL
Active calls of the source: *; ? = inconclusive; nt = no result given. An excerpt weighted towards active compounds, which were near 0.59% of everything screened. Unless noted, the call rests on the fitted dose curve; in most records, active means well fitted activation curve with a large enough effect; inconclusive means small, poorly fitted or top-dose-only effect; inactive means flat fitted curve, though single readings scatter. Unless noted, on the % scale 0 is the no-effect control and ±100 the full control effect.

SMILES	Chronic BCR inh	RXFP1 antagonist	RXFP1 agonist	B2AR arrestin
Cc1ccc(N(Cc2cccs2)C(=O)C(C)Oc2ccc(Cl)c(C)c2)cc1 (stereo not given)	nt	-100*	-2%	nt
Cc1cc(NC(=O)CSc2nc3ccsc3c(=O)n2CCCC(=O)NCCc2ccccc2)no1	-2%	-79*	3%	0%
COc1cccc(CNc2ncnc3c2nnn3C)c1	?	5	0%	nt
O=C(C1=C(O)C(=O)N(CCc2ccccc2)C1c1ccncc1)c1cc2ccccc2o1 (stereo not given)	0%	13	14µM*	0%
Nc1nonc1C(=O)NCCN=Cc1ccccc1O	?	-6	5%	0%
COc1ccc(C2=C(C(C)=O)Sc3nnc(-c4ccc(Cl)cc4)n3N2C(C)=O)cc1OC	-3%	-6	1%	nt
CCc1cccc(NC(=O)CSc2ncc3c(n2)-c2ccccc2N(Cc2ccccc2C)S3(=O)=O)c1	nt	-1	10%	nt
COC(=O)C(C)Sc1ccc2nnc(-c3ccccc3)n2n1 (stereo not given)	?	0	25µM*	0%
CCOC(=O)C1(Cc2ccccc2C(F)(F)F)CCN(C2CCC2)CC1	-6%	-3	0%	0%
Cc1ccc(CSc2nc(=O)c3c(C)cc(C)nc3n2C2CC2)cc1	nt	-62*	10%	nt
CCc1ccc(-n2nc(CO)c(C(=O)NCCOC)n2)cc1	nt	-2	0%	nt
Cc1cnn(CCC(=O)NNC(=S)NCC(C)C)c1	18µM*	0	0%	0%
COC(=O)c1ccc(COc2ncnc3ccccc23)o1	-12%	8	16µM*	0%
COc1ccc(NC(=O)CN(C)CC(=O)N2CCCCCC2)cc1	5%	-90*	0%	0%
Cc1sccc1Br	nt	13	nt	nt
COc1ccc(N(CC(=O)NCCOc2ccccc2)S(=O)(=O)c2ccc(C)cc2)cc1	-2%	-62*	-2%	0%
CCN(CC(=O)Nc1ccc(OC)cc1)C(=O)c1oc2c(Cl)cccc2c1C	-12%	-100*	0%	0%
COc1ccc(S(=O)(=O)N(C)C)cc1NC(=O)CSc1nncs1	?	8	18µM*	0%
O=C(OCc1nnc(-c2ccccc2)o1)c1ccc([N+](=O)[O-])o1	0%	40	0%	0%
O=C(O)c1ccccc1C(=O)c1ccc(N2CCOCC2)c([N+](=O)[O-])c1	4%	-69*	0%	0%
Cc1cccn2c(=O)cc(CSc3nnc(NC(=O)COc4ccccc4)s3)nc12	-4%	-9	2%	0%
CC(C)C[C@H](NC(=O)N1CCn2c1nc1ccccc12)C(=O)NC1CCCCC1	-2%	-67*	1%	1%
CN(Cc1ccccc1)C(=O)COC(=O)C1CCN(S(=O)(=O)c2ccc(Cl)c(C(F)(F)F)c2)CC1	0%	-96*	0%	0%
CC(C)(C)c1ccc(C(=O)N(Cc2ccc(F)cc2)Cc2ccco2)cc1	nt	-79*	1%	nt
O=C(O)CCCNc1cc(N2CCN(C(=O)c3ccco3)CC2)c2noc3c2c1C(=O)c1ccccc1-3	?	-65*	-8%	0%
SMILES	Chronic BCR inh	RXFP1 antagonist	RXFP1 agonist	B2AR arrestin
COC(=O)c1c(NC(NC(=O)CC(C)C)C(Cl)(Cl)Cl)sc2c1CCC2 (stereo not given)	?	nt	0%	0%
Cc1cc2oc(C(=O)NCc3ccc(S(N)(=O)=O)cc3)c(C)c2cc1C	-10%	1	?	0%
Cc1ccc(CSc2nc3ccsc3c(=O)n2Cc2ccccn2)cc1	?	3	0%	0%
C/C(=N/NC(=O)c1ccncc1)C(=O)O	nt	1	nt	nt
CCn1c(Cl)c(C=O)s/c1=N\S(=O)(=O)c1ccccc1	?	-87*	4%	-1%
COc1ccc(Br)cc1-c1nc(CCl)cs1	-4%	6	18µM*	0%
Cc1nc([N+](=O)[O-])cn1-c1ccc([N+](=O)[O-])cc1	nt	2	nt	nt
CNCCCOc1ccc(Cl)cc1C(C)(C)C	?	-85*	3%	0%
CC1CCc2cc(F)ccc2N1C(=O)CSc1nnc2c(n1)[nH]c1ccccc12 (stereo not given)	2%	-62*	0%	4%
O=S(=O)(c1ccccc1)c1nnn2c1nc(Nc1ccccc1)c1cc(Cl)ccc12	nt	-4	22%	nt
CN(C)c1ccc(C(CNC(=O)COc2ccc(Cl)cc2)N2CCCC2)cc1 (stereo not given)	?	-64*	0%	-1%
O=C(O)CCSc1ccc2ccccc2n1	?	23	18µM*	0%
NC(=O)CCCCC1CCSS1 (stereo not given)	nt	-101*	nt	nt
COc1ccc(CN(C(=S)Nc2ccccc2)C2CC(=O)N(c3ccc(F)cc3)C2=O)cc1 (stereo not given)	0%	-18	-2%	7%
CCc1ccc(NC(=O)c2nc(S(=O)(=O)Cc3ccccc3)ncc2Cl)cc1	?	nt	0%	0%
CCOc1ccc(NS(=O)(=O)c2ccc(NC(=S)NC(C)=O)cc2)cc1	-7%	-70*	1%	-1%
CCOC(=O)c1nc2sc3c(c2c(=O)n1C(C)C(=O)OCC)CCCC3 (stereo not given)	6%	-61*	5%	0%
CCOc1ccc(N(CC(=O)NCCOc2ccc(C)cc2)S(=O)(=O)c2ccccc2)cc1	0%	4	-4%	-1%
CCCNC(=O)c1nnsc1S(=O)(=O)c1ccc(Cl)cc1	?	-63*	-3%	-2%
Cc1ccc2c(c1)-c1nc(-c3ccc4c(c3)NC(=O)CO4)cc(-c3ccc(F)cc3)c1CO2	nt	nt	0%	nt
Cc1ccc(OCC(=O)OCc2cc(=O)n3nc(C4CCCCC4)sc3n2)cc1C	nt	nt	-3%	nt
CCOC(=O)c1[nH]c2c(c1Cc1ccccc1)C(=O)CC(c1ccc(C(C)(C)C)cc1)C2 (stereo not given)	nt	-64*	-1%	nt
C[C@@H]1CCN(C(=O)[C@H](CCCN=C(N)N)NS(=O)(=O)c2cccc3c2NC[C@H](C)C3)[C@@H](C(=O)O)C1	nt	11	nt	nt
Cc1ccccc1CS(=O)(=O)Cc1ccc(C(=O)NCCc2ccc(Cl)cc2)o1	-8%	-96*	6%	nt
NCCNC(=O)Cc1ccc(NC(=O)Cc2ccc(Nc3ncnc4c3ncn4[C@@H]3O[C@H](CO)[C@@H](O)[C@H]3O)cc2)cc1	?	nt	1.4µM*	0%
SMILES	Chronic BCR inh	RXFP1 antagonist	RXFP1 agonist	B2AR arrestin
Cc1ccc(NC(=O)c2cc(S(=O)(=O)N3CCCCC3)c[nH]2)cc1N(C)C	nt	-25	3%	nt
CC(C)NC(=O)[C@H](CSCc1ccccc1)N1Cc2ccccc2C1=O	1%	nt	-1%	0%
N#CC(=C=[N-])C1=C(C#N)C(c2ccccc2F)C([n+]2ccccc2)C(O)(C2CC2)N1 (stereo not given)	10%	33	25µM*	0%
O=C(N/N=C/c1cccc2ccccc12)c1ccncc1	-5%	-11	-1%	0%
CCS(=O)(=O)N1CCCC(C(=O)NCCOC)C1 (stereo not given)	1%	nt	0%	nt
O=C(N/N=C/C=C/c1ccco1)c1ccccc1Cl	?	-82*	1%	0%
